# Experimental data reported in PubChem BioAssay AID449762 (Southern Research Specialized Biocontainment Screening …, 2010).
# The campaign covered roughly 330,000 compounds. About 1,900 (0.58%) were called active. Roughly 4% stayed inconclusive and do not appear here. No stated cut-off is given here; in the data, inconclusive means inhibition above about 70% without an active follow-up result; inactive means below that. A selection follows. Entries with a potency or affinity are not part of this list.
# Assay: M. tuberculosis growth inhibition, HTS (AID 449762);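 further: bacterial growth assessed after seven days of incubation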
# Settings: M. tuberculosis H37Rv growth inhibition, 7H9 media; at 25 µM; active compounds read high
row,SMILES,inhibition
1,COc1ccc(C(=O)OCC(=O)c2cc(OC)ccc2OC)c(OC)c1,-2.93% (inactive)
2,COc1cccc(C(=O)OCC(=O)c2ccc(Br)s2)c1,-2.52% (inactive)
3,CSc1nc2nc(-c3ccc(F)cc3)c(CCN3CCN(C)CC3)cn2n1,-4.6% (inactive)
4,CNc1nc(NCc2ccccc2)c2ccccc2n1,16.5% (inactive)
5,OCCNc1nc(NCc2ccccc2)c2ccccc2n1,5.73% (inactive)
6,CC1(/[N+]([O-])=C/c2ccc(Cl)cc2Cl)CCCCC1=O (configuration not stated),3.79% (inactive)
7,O=C(Cn1c(CO)nc2ccccc21)NC1CCCCCC1,-4.47% (inactive)
8,COCCN(C(=O)c1csnn1)C(C(=O)NC1CCCC1)c1ccccc1F (configuration not stated),-6.7% (inactive)
9,COC(=O)c1cnn(-c2nc(OC)cc(OC)n2)c1C,5.96% (inactive)
10,COc1cc(OC)nc(-n2ncc(OC)c(Br)c2=O)n1,-1.81% (inactive)
11,CSc1ccc(CN2C(=O)NC3(CCCCCCC3)C2=O)cc1,3.48% (inactive)
12,COc1cc2c(cc1O)CCN(C(=O)CSc1nncn1C)[C@@H]2C,-6.62% (inactive)
13,O=C(NCc1cccc(Br)c1)C1CC(c2ccccc2C(F)(F)F)=NO1 (configuration not stated),1.36% (inactive)
14,COC(=O)CCCCC1SCC(NC(=O)c2ccccc2)C1Cl (configuration not stated),-3.83% (inactive)
15,COC(=O)CCCCC1SCC(NC(=O)c2ccccc2)C1OC(C)=O (configuration not stated),4.8% (inactive)
16,COC(=O)c1cc(C#N)c(N2CCN(C)CC2)nc1C,-0.25% (inactive)
17,O=C(COc1ccccc1)NCC(=O)N1CCCCCC1,-3.96% (inactive)
18,CCn1cc(Cl)c(C(=O)N2N=C(c3ccc4ccccc4c3)CC2c2ccccc2O)n1 (configuration not stated),0.64% (inactive)
19,CCn1cc([N+](=O)[O-])c(C(=O)N2N=C(c3ccc(O)c(OC)c3)CC2c2ccccc2O)n1 (configuration not stated),-14.8% (inactive)
20,CC1CCN(C(=O)c2ncn(Cc3ccccc3)c2C(=O)N2CCC(C)CC2)CC1,5.23% (inactive)
21,COc1ccccc1OCCNC(=O)c1ccc(S(=O)(=O)N(C)C)cc1,-2.93% (inactive)
22,COc1ccccc1NC(=O)c1ccc(S(=O)(=O)N(C)C)cc1,-13.6% (inactive)
23,CC(C)CC(=O)NC(=S)Nc1ccccc1F,-4.61% (inactive)
24,O=C(Nc1ccnc(-c2ccncc2)n1)c1ccc(Cl)cc1,11.3% (inactive)
25,CN(CCOc1ccc(Cl)cc1)C(=O)CN1C(=O)NC2(CCCCC2)C1=O,-0.72% (inactive)
26,COc1ccc(OC)c(NC(=O)C2CCN(Cc3cnn(-c4ccccc4)c3-n3cccc3)CC2)c1,61.3% (inactive)
27,COc1ccc(NC(=O)C2CCN(Cc3cnn(-c4ccccc4)c3-n3cccc3)CC2)cc1OC,-3.38% (inactive)
